Screening results (PubChem BioAssay)
3T3 cytotox: kills NIH 3T3 cells; NIH 3T3 viability, CellTiter-Glo ATP luminescence, 48-72 h; Potency, µM (titrated, usually from 96.7 µM), inactives show at the top dose activity change, negative = cytotoxicity, hits mostly inhibitors; actives 4.3% (n = 94,000); AID 1345082; also: nearly all actives have a fitted effect of over 55% in size
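Cells were seeded at 400 per well, treated with pin-transferred compound, and kept 48 or 72 hr at 37 °C before CellTiter-Glo addition and luminescence imaging of cellular ATP.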
HEK293 tox: cytotoxic compounds in HEK 293 cells; actives 6.6% (n = 94,000); Potency, µM (titrated, usually from 115 µM), inactives show at the top dose activity change, negative = cytotoxicity, actives largely listed as inhibitors; HEK 293 viability, ATP luminescence (CellTiter-Glo), 48-72 h; also: nearly all actives have a fitted effect of over 60% in size
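Viability of HEK 293 cells, plated at 250 cells/well, was judged by cellular ATP after compound treatment for 48 or 72 hr. Luminescence was imaged 10 min after CellTiter-Glo addition at room temperature.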
hNpr1 antagonist: human Npr1 receptor antagonism; AID 1347048; HEK293 hNpr1 GloSensor cGMP, ANP-stimulated luminescence; Potency, µM (titrated, usually from 46.3 µM), for the others: at the highest dose activity change, negative = inhibition, usual class: inhibitors; actives 1.6% (n = 76,000); P16066; calls by dose curve; also: nearly all actives have a fitted effect of over 60% in size
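Compound pre-incubated 30 min at room temperature on GloSensor-loaded HEK293 cells stably carrying hNpr1 and the pGS-40F cGMP biosensor. Stimulation uses hNppA at 0.1 nM final; luminescence is taken at baseline and 20 min post-agonist.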
GPT2 inhibitor: inhibitors of human GPT2 alanine aminotransferase. actives 0.25% (n = 100,000). AID 1671188. Recombinant GPT2, coupled pyruvate oxidase/HRP Amplex Red fluorescence. Potency, µM (series often up to 57.7 µM), without a hit: at the highest dose activity change, negative = inhibition, hits mostly inhibitors; also: nearly all actives have a fitted effect of over 60% in size
Target sequence (Q8TD30 whole entry, looked up): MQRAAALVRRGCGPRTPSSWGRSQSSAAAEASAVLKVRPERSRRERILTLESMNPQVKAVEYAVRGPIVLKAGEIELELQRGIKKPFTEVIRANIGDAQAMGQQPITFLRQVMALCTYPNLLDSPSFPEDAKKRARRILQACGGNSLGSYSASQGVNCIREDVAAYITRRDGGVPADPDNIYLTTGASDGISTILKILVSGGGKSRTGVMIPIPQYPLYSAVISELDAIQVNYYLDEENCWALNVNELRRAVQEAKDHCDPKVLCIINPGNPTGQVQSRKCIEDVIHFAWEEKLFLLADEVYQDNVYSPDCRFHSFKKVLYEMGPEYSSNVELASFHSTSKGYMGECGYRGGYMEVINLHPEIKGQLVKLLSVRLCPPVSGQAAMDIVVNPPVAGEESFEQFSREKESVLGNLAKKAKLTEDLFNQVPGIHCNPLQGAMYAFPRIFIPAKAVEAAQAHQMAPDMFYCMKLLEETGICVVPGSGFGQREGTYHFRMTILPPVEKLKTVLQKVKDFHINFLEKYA
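Fluorescence read-out: pyruvate from GPT2 turnover coupled to pyruvate oxidase, HRP and Amplex Red (0.2mM ThPP, 0.2U/mL PO and HRP, 50uM Amplex final). Substrates 250uM a-KG, 2mM L-alanine; enzyme 10ng/uL; 30 min RT.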
FLuc inh: inhibitors of firefly (Photinus pyralis) luciferase; P08659; Potency, µM (doses to about 115 µM), actives largely listed as inhibitors; AID 1347043; purified P. pyralis luciferase, luminescence, biochemical; actives 2.5% (n = 76,000); also: nearly all actives have a fitted effect of over 65% in size
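Luminescence read by CCD imager after adding enzyme (10nM final) to wells holding compound, titrated in qHTS. Substrates 10uM each D-luciferin and ATP; buffer 50mM Tris acetate pH 7.5, 10mM Mg acetate, Tween-20, BSA.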
Active calls of the source: *; i = inactive; ? = inconclusive; . = no result shown; [ ] = dose if it differs, or a comment. Only some compounds are listed: those with a hit (about 10% of all), similar ones and a draw of the others. Unless noted, calls follow the shape of the dose curve; as a rule, active = well fitted curve in the direction sought with a large enough effect; inconclusive = small, poorly fitted or top-dose-only effect, or another doubt; inactive = no such curve, though single readings can be large; an effect the other way counts as inactive or inconclusive. % is scaled to controls: 0 for no effect and ±100 for the full control effect; potency is read from the fitted curve at half-maximal effect.

SMILES	3T3 cytotox	HEK293 tox	hNpr1 antagonist	GPT2 inhibitor	FLuc inh
Cn1ccc2c(C(=O)NCCC(N)=O)nc(-c3cccc(C(F)(F)F)c3)cc21	?	89µM*	3%[70.6 µM]	-9%[88.5 µM]	i
CC(=O)N1CCCN(C(=O)c2ccc3nnc(C4CCOCC4)n3c2)CC1	-19%[138 µM]	-2%[172 µM]	.	.	.
Cc1cc(Cn2cc3c4c(cccc42)[C@H](CC(C)C)N[C@H](C(=O)NCC2CC2)C3)no1	89µM*	79µM*	-6%[70.6 µM]	0%[88.5 µM]	i
Cc1ccc(C)c(-n2nc(-c3c(C)nc4scc(CC(=O)NC5CCCCC5)n4c3=O)cc2C)c1	40µM*	?	-1%	-4%	i
O=C(Nc1ccc(-c2cccc(F)c2)cc1)C1CCCN1Cc1cnc[nH]1 (centres undefined)	?	-62%	-16%	4%	?
Cn1ccc2ccc(-c3nc(C4CCOC4)no3)cc21 (centres undefined)	?	-25%	1%	-9%	35µM*
COc1cc(O)cc(/C=C/c2cccc(O)c2)c1	.	.	.	i	.
CCOc1ccccc1CNC(=O)c1c(C)noc1-c1cccs1	?	?	-7%	?	i
CN1Cc2ccc(NCc3ccccc3)nc2C(C)(C(=O)NCCCn2ccnc2)C1 (centres undefined)	?	?	-2%[70.6 µM]	-3%[88.5 µM]	i
CCn1cc(-c2ccc(Cl)cc2)cc1C(=O)N1CCN(C(C)C)CC1	40µM*	?	-9%	-7%	i
COc1ncccc1-c1cnc2[nH]cc(CC(=O)Nc3ccccc3)c2c1	40µM*	?	?	-13%[88.5 µM]	i
CC(=O)c1cccc(NC(=O)O[C@@H]2CO[C@H]3[C@@H]2OC[C@@H]3NC(=O)Nc2ccccc2)c1	-4%[174 µM]	?	-15%[70.6 µM]	-1%[88.5 µM]	i
CC1CCCC(C)N1C(=O)c1ccc2nc(-c3ccncc3)oc2c1 (centres undefined)	-29%[138 µM]	71µM*	.	5%[88.5 µM]	.
COc1cc(C)c2c(c1C)C[C@H]([C@H](C)C(=O)NC1CCCC1)CC2	?	40µM*	?	-9%[88.5 µM]	i
O=c1cc(N2CCOCC2)oc2c(-c3ccccc3F)nccc12	8.9µM*	?	15%[70.6 µM]	1%[88.5 µM]	i
CNC(=O)c1cc(C)nc2onc(C3CCCN(C(=O)COC)C3)c12 (centres undefined)	i	3%[172 µM]	.	.	.
CCCCN(C)C(=O)c1cccc2c1CCN2C(=O)Nc1ccc(OC)cc1	-21%	?	-8%	i	18µM*
COCCN1C(=O)c2cccn2CC1CNC(=O)c1ccc(-n2c(C)ccc2C)cc1 (centres undefined)	?	25µM*	.	i	.
COCCN1C(=O)c2cccn2CC1CNC(=O)c1cc(F)ccc1F (centres undefined)	-8%	-1%	.	3%	.
CCCn1cc2c3c(cccc31)CN(C(=O)COc1ccc(F)cc1)CC2	?	45µM*	-22%	-16%	i
O=C(Nc1ccccc1F)N1CCN(c2ccc3nnc(-c4ccccc4)n3n2)CC1	?	-18%	.	.	.
Cc1ccc2nc(C3CCCN(Cc4cccs4)C3)[nH]c(=O)c2c1 (centres undefined)	-22%	?	.	i	.
COc1ccc(CCNC(=O)[C@@H]2CCCN2c2nccc(Nc3ccccc3Cl)n2)cc1	-14%	?	.	i	.
c1cncc(CN2CCC[C@H]2c2nc(-c3ccnc(N4CCCC4)c3)no2)c1	?	?	-2%[70.6 µM]	-11%[88.5 µM]	i
Cc1ccc(NC(=O)N2C[C@@H](F)C[C@H]2C(=O)N2CCc3ccccc3C2)cc1Cl	?	28µM*	-13%	i	i
SMILES	3T3 cytotox	HEK293 tox	hNpr1 antagonist	GPT2 inhibitor	FLuc inh
COc1ccc(CN2Cc3[nH]nc(-c4cccc(O)c4)c3CC2=O)cc1	10µM*	?	-12%[70.6 µM]	3%[88.5 µM]	i
Cc1ccc(C(=O)N2CCc3nc(C4CC4)nc(-c4ccc(O)cc4)c3C2)cc1	?	?	.	i	.
COc1ccc(-c2cn3cc(C(=O)NCC4CCCCC4)nc3s2)cc1	-31%	?	.	i	.
COCC1CN(C2CCC2)CC12CCN(C(=O)Cc1cccc(F)c1)CC2 (centres undefined)	?	50µM*	-18%	2%	i
COc1ccccc1NC(=O)Cn1c(-c2cccc(Cl)c2)nc(C)c(CCO)c1=O	-25%	?	-3%	i	i
Cc1ccc(C(=O)N2CCN(C(=O)c3nc4cccnc4n(C4CC4)c3=O)CC2)cc1	-7%	4%	.	i	.
CCc1nc2c(c(-c3ccc(Cl)cc3)n1)CCN([S+](=O)([O-])c1ccccc1)CC2	?	35µM*	-16%	i	i
COc1ccccc1-c1cccc(CN2CCC(NC(=O)c3ccccc3Cl)CC2)c1	?	79µM*	.	-2%	.
CCCc1nc(C)cc(N2CCC(NCCc3ccc(Cl)cc3)CC2)n1	?	14µM*	4%	-5%	i
CC(=O)N1CCN(C(=O)c2cc(-c3cc(Cl)cc(Cl)c3)c3nncn3n2)CC1	-16%	0%	.	i	.
COc1ccc(CC(=O)N2CCc3nc(C(C)C)nc(-c4ccc(O)cc4)c3CC2)cc1	?	-24%	.	i	.
CO[C@H]1C(=O)N(C(C)C)[C@H]1C1CCN(C(=O)Cn2nc(C(F)(F)F)cc2C)CC1	i	i	6%	2%	35µM*
Cn1ncc2c(C(=O)Nc3ccccc3F)cc(-c3ccccc3F)nc21	-21%	?	.	.	.
CCN(CC)Cc1cnc2c(C(=O)Nc3ccc(OC)c(OC)c3)cnn2c1	i	-2%	4%	4%[11.5 µM]	i
O=C(NCC(F)(F)F)c1cn2cc(-c3ccccc3)sc2n1	89µM*	?	.	i	.
CN1CCNc2cc(-c3ccc(N4CCOCC4)cc3)ncc2C1	?	?	-19%[70.6 µM]	1%[88.5 µM]	i
O=C(c1ccc(F)cc1)N1CC(c2noc(-c3ccccc3)n2)C1	-15%	-12%	0%	5%	i
COc1ccccc1CNC(=O)C1CCCN(Cc2cccc(-c3ccc(F)cc3F)c2)C1 (centres undefined)	?	?	.	i	.
Cc1ccc2cc(CCC(=O)NCc3ccco3)c(=O)[nH]c2c1	-4%	-4%	-7%	i	i
